# Only some compounds are listed: those with a hit (about 3.3% of all), similar ones and a draw of the others.
# UBC13 polyUb: inhibitors of human UBC13 polyubiquitin chain formation | P61088 | inhibition, % at 20 µM | hit rate 0.47% among 330,000 | TR-FRET | AID 485273; in the data active means inhibition above about 45%, passing the limit was not always enough
# Target sequence (P61088 whole entry, looked up): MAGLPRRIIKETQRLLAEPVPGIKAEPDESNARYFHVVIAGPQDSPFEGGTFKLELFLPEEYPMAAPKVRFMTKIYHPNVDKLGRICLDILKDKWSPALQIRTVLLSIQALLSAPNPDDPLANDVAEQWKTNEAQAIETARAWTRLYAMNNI
# NR3A LBD binder: NR3A (human) ligand-binding domain modulation; NR3A LBD differential scanning fluorimetry, Tm shift; 0% = protein alone, 100% = glycine-bound protein; Tm shift relative to glycine control, % at 25 µM; hit rate 2.5% among 340,000; AID 1259313;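 active means melting temperature shift of at least 10% of the positive control shift, at one fixed dose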
# sPLA2-III inh: Inhibits HGIII-sPLA2 liposome hydrolysis, primary screen; Q9NZ20; QFRET BODIPY PC-A2 liposome hydrolysis, fluorescence; inhibition, % at 12.2 µM; hit rate 0.56% among 370,000; AID 743126;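 active means inhibition above mean plus 3 SD of compounds lying within the high and low control bounds, cut at about 19% in these data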;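 further: 0% = median of test compound wells and 100% = no enzyme DMSO wells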
# SUMO HTRF inh: inhibitors of human SUMOylation (UBC9). inhibition, % at 35 µM. AID 2006. hit rate 0.36% among 290,000. P63279. HTRF SUMOylation assay, SAE1/SAE2 + UBC9, in vitro; in the data active means inhibition above about 50%, passing the limit was not always enough
# Target sequence (P63279 whole entry, looked up): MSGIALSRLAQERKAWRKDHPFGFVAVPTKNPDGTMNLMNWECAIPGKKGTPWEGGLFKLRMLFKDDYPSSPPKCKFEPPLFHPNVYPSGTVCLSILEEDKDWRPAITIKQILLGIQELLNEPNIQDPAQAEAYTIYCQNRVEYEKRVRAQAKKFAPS
# Starred values were filed as active, the others as inactive; · = no result given.
SMILES,UBC13 polyUb,NR3A LBD binder,sPLA2-III inh,SUMO HTRF inh
CCc1ccc(NC(=O)Cc2ccc(NC3=NC4CS(=O)(=O)CC4S3)cc2)cc1 (configuration not stated),0,10*,10,6
Cc1nn(-c2ccccc2)c(C)c1/C=N/NC(=O)c1cc(-c2ccc(Cl)s2)[nH]n1,-13,12*,-8,-62
Oc1ccc(C=Nc2ccc3ncccc3c2)c(O)c1,-49,·,·,65*
Cc1ccc2nc(NC(=O)c3ccc(Br)o3)sc2c1,-5,18*,-4,5
COc1ccc2c(c1)CNC2CS(=O)(=O)NCc1ccccc1 (configuration not stated),·,·,2,·
CN(C)S(=O)(=O)c1cc(NC(=O)COC(=O)CCSc2ccc(Cl)cc2)ccc1Cl,9,13*,-13,-5
COc1cc(F)c(S(=O)(=O)N2CCCN(S(=O)(=O)c3cccc(N)c3)CC2)c(F)c1,·,·,-10,·
CC(=O)Nc1ccc(S(=O)(=O)NCCOc2ccc(Cl)cc2C)cc1,13,-4,-11,9
COC(=O)NC(=S)Nc1ccc(Oc2ccc(Cl)cc2)c(Cl)c1,4,-4,5,-10
Cc1ccc(S(=O)(=O)N2CCCCC2CCNC(=O)C(=O)NCc2ccco2)cc1 (configuration not stated),-5,18*,-5,·
O=C(O)c1ccc(C[n+]2c(-c3ccccc3)csc2Nc2ccccc2)cc1,0,18*,0,14
CCN(CC)CCCNC(=O)c1cc2c(=O)n(C)c3ccccc3c2n1C,36,3,1,6
O=c1oc(Nc2cccc(F)c2)nc2ccccc12,5,0,-7,-8
Nc1nonc1-n1nnc(C(=O)N/N=C/c2cccc(Cl)c2)c1CSc1ccccc1,-15,6,-4,20
CCc1c(C)[nH]n(-c2nc(-c3ccccc3)cs2)c1=O,-9,-2,-1,-2
Cc1nc2c(N=Nc3ccccc3F)c(N)nn2c(N)c1C#N,-33,15*,11,12
COc1ccc(/C=N/NC(=O)c2ccc(O)cc2)cc1CN1CCCc2ccccc21,-8,27*,7,10
Nc1[nH]c2cc(C(F)(F)F)ccc2c1C(=O)NCc1ccc(F)cc1,·,·,5,·
O=C(Nc1ccc(Cl)cc1)c1nc[nH]c1C(=O)NCCN(CCNC(=O)c1[nH]cnc1C(=O)Nc1ccc(Cl)cc1)CCNC(=O)c1[nH]cnc1C(=O)Nc1ccc(Cl)cc1,-34,19*,·,·
COc1ccc(NC(=O)CSc2nnc(-c3n[nH]c4c3CCC4)n2N)cc1,·,·,4,·
O=C(Nc1ccc(N2C(=O)CC3(CCCCC3)C2=O)c(Cl)c1)c1ccccn1,·,·,4,·
CCc1c(C(=O)C(C)O)c2n3c1CCC[C@@H]3CC2 (some centres not stated),·,·,1,·
Cc1nn(-c2ccccc2)c(C)c1/C=N\NC(=O)CSc1nc2ccccc2n1Cc1ccc(Cl)cc1,·,·,-9,·
O=C(CSc1n[nH]c(-c2cccnc2)n1)Nc1cccc(Cl)c1,6,-7,-5,5
NC(=O)c1ccsc1NC(=O)COC(=O)Cc1cccc2ccccc12,20,24*,-5,2
SMILES,UBC13 polyUb,NR3A LBD binder,sPLA2-III inh,SUMO HTRF inh
CC(C)OCCCNC(=O)Nc1cccc2ccccc12,-4,1,-2,12
Cc1cc([N+](=O)[O-])nn1CCCC(=O)Nc1cc(Oc2ccccc2)cc([N+](=O)[O-])c1,13,1,7,15
CCOc1cccc(C=NNc2ccc(S(=O)(=O)Nc3ccccc3C(=O)O)cc2[N+](=O)[O-])c1O,-67,17*,-45,·
Cc1ccc2c(c1)C1NC(=S)NC(C)(O2)C1C(=O)Nc1ccc(Cl)cc1 (configuration not stated),-21,-8,7,4
COc1cc2c(C#N)c(N3CCCC3)nc(N)c2c(N)n1,-27,-4,5,·
CC(=O)Oc1ccc(/C=C2/SC(=S)N(Cc3ccccc3)C2=O)cc1,-37,-3,-3,-2
Cc1cccc(CCNC(=O)c2ccc3c(c2)ncn3C2CCCCC2)c1,·,·,-5,·
Oc1c(Br)cc(Br)cc1CNc1nccs1,-2,-2,-11,-20
CN(C(=O)c1cccc(NC(=O)Cc2ccc(NC(=O)C3CCCN(S(=O)(=O)c4cccc([N+](=O)[O-])c4)C3)cc2)c1)C1CCCC1 (configuration not stated),·,10*,-17,·
CCCC[C@H]1C2CC(OC(=O)Nc3ccc(C(F)(F)F)cc3)C(C2)[C@H]2CCCCN21 (some centres not stated),·,·,3,·
O=C(O)c1ccc(S(=O)(=O)NN=Cc2c[nH]c3ccccc23)cc1,·,·,17,·
COC(=O)C[C@H]1c2ccc(C(F)(F)F)cc2S(=O)(=O)N1Cc1ccccc1,9,13*,0,·
Cc1ccc(C(=O)Nc2ccc(C(=O)/C=C/c3cccs3)cc2)cc1,0,15*,0,29
COC(=O)c1sccc1NC(=O)c1cccc(Cl)c1,12,5,0,·
CCc1ccc(NC(=O)C(C)OC(=O)c2ccc(NS(=O)(=O)c3ccc(C)c([N+](=O)[O-])c3)cc2)cc1 (configuration not stated),-22,13*,-110,11
O=C(Nc1ccc(Cl)cc1)Nc1csc([N+](=O)[O-])c1,6,33*,-16,18
CC(=O)N1CC[n+]2c(-c3ccc(Cl)cc3)csc21,2,20*,-5,10
O=c1c2[nH]c3ccc(Br)cc3c2ncn1CCCn1ccnc1,21,16*,1,13
COc1ccc(Nc2ccc([N+](=O)[O-])cn2)cc1,-12,1,13,-1
Cc1ccc(NC(=O)COc2ccc(/C=N/NC(=O)CSCc3ccccc3)cc2)cc1,10,18*,-8,-12
O=C(N1CCC(C(O)(c2ccccc2)c2ccccc2)CC1)n1ncc(C(O)(c2ccccc2)c2ccccc2)n1,·,·,-12,·
COC(=O)[C@H](C(C)C)N(CCc1cn(Cc2ccccc2)nn1)S(=O)(=O)c1ccccc1Br,·,·,-13,·
CSC1=NSC2=NC(=O)/C(=C/c3coc4ccccc4c3=O)C(=N)N12,·,11*,-27,11
CCOC(=O)CC[C@@]1(C(=O)OCC)C[C@@H](CC(=O)NCc2ccc(C)o2)C(=O)N2CCCC=C21,·,·,-5,·
COc1cc2c(cc1OC)/C(=C/C(=O)N1CCOCC1)NC(C)(C)C2,5,11*,6,22
SMILES,UBC13 polyUb,NR3A LBD binder,sPLA2-III inh,SUMO HTRF inh
Cc1cccc2[nH]c(-c3ccc(NC(=O)c4ccco4)cc3)nc12,0,31*,-8,36
O=C(Nc1ccc(Br)c(C(F)(F)F)c1)c1ccc(C(F)(F)F)cc1,-1,24*,11,-22
N#CCOC(=O)[C@H](Cc1c[nH]c2ccccc12)NS(=O)(=O)c1ccc(Cl)cc1,-1,29*,-74,8
COc1ccc(-n2nnnc2-c2cccnc2)cc1,-3,15*,8,19
CCOc1ccc(N2C(=O)Nc3ccc(Br)cc3C2(O)C(=O)NC(C)C)cc1 (configuration not stated),5,12*,-2,-13
C=CCNC(=O)C1CC2Cn3c(nc4cc5ccccc5cc43)C2N1C (configuration not stated),0,12*,2,24
CCn1c2ccccc2c2cc(NC(=O)CSc3nnc(-c4ccccc4)n3Cc3ccco3)ccc21,·,·,-7,·

# Screens (PubChem)
